# Laboratory results taken from PubChem BioAssay (Tox21).
# Inconclusive results are not listed. Entries that show only a call come without a potency. Active and inactive are the calls of the source. Unless noted, calls come from the whole dose curve; as a rule, active = well fitted curve in the direction sought with a large enough effect in the repeat runs; inconclusive = weak or mixed curves; inactive = no such curve, though single readings can be large; an effect the other way counts as inactive or inconclusive.
# Assays:
# [1] = A CellTox Green Cytotoxicity Assay to monitor cytotoxicity in HEK293 cells - 32 hour (AID 1224881); note: nearly all actives have a fitted effect of over 40% in size; note: potency is the fitted concentration of half-maximal effect
# Outline: (§1)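 Homogeneous no-lysis format: HEK293 cell suspension mixed with CellTox Green reagent, seeded, incubated 5 h at 37 C/5% CO2, then dosed by pintool with compound in DMSO.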
# [2] = A CellTox Green Cytotoxicity Assay to monitor cytotoxicity in HepG2 cells - 0 hour (AID 1224882); note: nearly all actives have a fitted effect of over 35% in size
# Outline: (§2)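 Fluorescent DNA-binding dye, 600 HepG2 cells/well, 5 h preincubation then compound in DMSO; same plates read at 0–40 h, 37 C.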
# [3] = A CellTox Green Cytotoxicity Assay to monitor cytotoxicity in HEK293 cells - 8 hour (AID 1224884); note: nearly all actives have a fitted effect of over 35% in size; note: potency is the fitted concentration of half-maximal effect
# Outline: as §1
# [4] = qHTS RealTime-Glo MT Cell Viability Assay in HepG2 cells - 16 hour (AID 1224885); note: nearly all actives have a fitted effect of over 50% in size
# Outline: (§3)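 qHTS, HepG2, 600 cells/well, RealTime-Glo (NanoLuc + prosubstrate) added with cells; 5 h preincubation; DMSO compound addition; 37 C; luminescence at 0/8/16/24/32/40 h.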
# [5] = qHTS RealTime-Glo MT Cell Viability Assay in HEK293 cells - 24 hour (AID 1224886); note: nearly all actives have a fitted effect of over 50% in size; note: potency is the fitted concentration of half-maximal effect
# Outline: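 Assay medium contained NanoLuc luciferase plus cell-permeant prosubstrate, added with HEK293 cells at 600 cells/well. After 5 h at 37 C/5% CO2 compounds were added; plates stayed at 37 C for 40 h with serial luminescence reads.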
# [6] = qHTS RealTime-Glo MT Cell Viability Assay in HEK293 cells - 8 hour (AID 1224887); note: nearly all actives have a fitted effect of over 50% in size; note: potency is the fitted concentration of half-maximal effect
# Outline: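 Measured as luminescence from the same continuously cultured HEK293 wells at successive time points (0, 8, 16, 24, 32, 40 h) after compound addition. Reagent present from seeding; dosing at 5 h; incubation 37 C.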
# [7] = qHTS RealTime-Glo MT Cell Viability Assay in HepG2 cells - 0 hour (AID 1224889); note: nearly all actives have a fitted effect of over 50% in size
# Outline: as §3
# [8] = A CellTox Green Cytotoxicity Assay to monitor cytotoxicity in HepG2 cells - 8 hour (AID 1224890); note: nearly all actives have a fitted effect of over 45% in size
# Outline: as §2
# [9] = qHTS assay to identify small molecule antagonists of the estrogen receptor alpha (ER-alpha) signaling pathway using the BG1 cell line in the presence of 0.1 nM 17-beta-estradiol - cell viability counter screen (AID 1259241); note: nearly all actives have a fitted effect of over 40% in size; note: potency is the fitted concentration of half-maximal effect
# Outline: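 CellTiter-Fluor read (30 min, 37C) on ER-alpha/ERE-luc VM7Luc4E2 cells; 22 hr compound treatment; agonist 0.1 nM E2 final; same-well multiplex.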
# [10] = qHTS assay to identify small molecule phospholipidosis (PLD) inducers (AID 1259344; active = well fitted curve in the direction sought with a large enough effect; an effect the other way counts as inactive or inconclusive)
# Outline: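 Accumulated phospholipid, stained red by LipidTOX during 24 h compound treatment of HepG2 cells at 37 C, is quantified from images as pit number and intensity, normalised per cell using Hoechst-stained nuclei.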
# [11] = qHTS assay to identify small molecule HDAC inhibitors (AID 1259364); note: potency is the fitted concentration of half-maximal effect;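 note: wild-type HCT-116 cells with endogenous class I/II HDAC activity; nearly all actives have a fitted effect of over 45% in size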
# Outline: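 After a 2 hr compound incubation (37C, 5% CO2), HCT-116 cells seeded at 1,500/well the day before received HDAC-Glo reagent; signal read as luminescence after 30 min at room temperature.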
# [12] = qHTS assay to identify small molecule antagonists of the sonic hedgehog signaling (Shh) pathway - cell viability counter screen (AID 1259367); note: nearly all actives have a fitted effect of over 55% in size; note: potency is the fitted concentration of half-maximal effect
# Outline: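 CellTiter-Fluor signal in conditioned medium-stimulated 3T3 Gli1-Luc cells, 23 hr compound exposure, 37C.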
# [13] = qHTS assay to identify small molecule agonists of the sonic hedgehog signaling (Shh) pathway (AID 1259368; calls by dose curve;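 note: NIH/3T3-derived 3T3Gli1-Luc cells carrying a stable Gli1-driven firefly luciferase reporter; series mostly up to about 92 µM; nearly all actives have a fitted effect of over 15% in size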)
# Outline: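 Stable NIH/3T3 Gli1-Luc reporter clone; 24 hr cpd exposure after a 4 hr settling period; luminescence endpoint.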
# [14] = A CellTox Green Cytotoxicity Assay to monitor cytotoxicity in HEK293 cells - 16 hour (AID 1224888); note: nearly all actives have a fitted effect of over 35% in size
# Outline: as §1
# [15] = qHTS assay to identify small molecule antagonists of the androgen receptor (AR) signaling pathway using the MDA cell line in the presence of 0.5 nM R1881 - cell viability counter screen (AID 1259242); note: nearly all actives have a fitted effect of over 45% in size; note: potency is the fitted concentration of half-maximal effect
# Outline: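 Human breast carcinoma MDA-kb2 cells, cultured without CO2, receive compounds alongside 0.5 nM (final) R1881 agonist. After 16 hr at 37C, viability is taken as live-cell protease signal.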
# [16] = molecular target: Estrogen receptor (Homo sapiens) (UniProt P03372); test: qHTS assay to identify small molecule antagonists of the estrogen receptor alpha (ER-alpha) signaling pathway using the BG1 cell line in the presence of 0.1 nM 17-beta-estradiol (AID 1259244); note: nearly all actives have a fitted effect of over 50% in size; note: potency is the fitted concentration of half-maximal effect
# Outline: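 Seeding of stripped-serum-adapted VM7Luc4E2 cells, 24 h attachment, compound transfer, then 0.1 nM final 17beta-estradiol; after 22 h incubation, ONE-Glo reagent and luminescence reading.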
# [17] = qHTS assay to identify small molecule HDAC inhibitors - cell viability counter screen (AID 1259365)
# Outline: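 To flag cytotoxic hits, 1,500 wild-type HCT-116 cells per well, plated the day before, receive test compounds for 2hr at 37 C before CellTiter-Glo reagent and a luminescence read.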
# [18] = qHTS assay to identify small molecule agonists of the sonic hedgehog signaling (Shh) pathway - cell viability counter screen (AID 1259366); note: nearly all actives have a fitted effect of over 50% in size; note: potency is the fitted concentration of half-maximal effect
# Outline: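 Fluorescence from CellTiter-Fluor reports live cells in this counter screen. NIH/3T3-derived Gli1-Luc reporter cells receive test compounds for 24hr at 37C; reagent goes in at 23hr.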
# [19] = molecular target: Androgen receptor (Homo sapiens) (UniProt P10275); test: qHTS assay to identify small molecule antagonists of the androgen receptor (AR) signaling pathway using the MDA cell line in the presence of 0.5 nM R1881 (AID 1259243); note: nearly all actives have a fitted effect of over 50% in size; note: potency is the fitted concentration of half-maximal effect
# Outline: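 Cells: MDA-kb2 (MMTV-luc). Stimulus: 0.5 nM R1881. Time: 16 hr, 37C, no CO2. Detection: ONE-Glo luminescence after 30 min at RT.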
# [20] = A CellTox Green Cytotoxicity Assay to monitor cytotoxicity in HepG2 cells - 32 hour (AID 1224883); note: nearly all actives have a fitted effect of over 50% in size
# Outline: as §2
# Sequence of Androgen receptor (Homo sapiens) (P10275 whole entry, looked up): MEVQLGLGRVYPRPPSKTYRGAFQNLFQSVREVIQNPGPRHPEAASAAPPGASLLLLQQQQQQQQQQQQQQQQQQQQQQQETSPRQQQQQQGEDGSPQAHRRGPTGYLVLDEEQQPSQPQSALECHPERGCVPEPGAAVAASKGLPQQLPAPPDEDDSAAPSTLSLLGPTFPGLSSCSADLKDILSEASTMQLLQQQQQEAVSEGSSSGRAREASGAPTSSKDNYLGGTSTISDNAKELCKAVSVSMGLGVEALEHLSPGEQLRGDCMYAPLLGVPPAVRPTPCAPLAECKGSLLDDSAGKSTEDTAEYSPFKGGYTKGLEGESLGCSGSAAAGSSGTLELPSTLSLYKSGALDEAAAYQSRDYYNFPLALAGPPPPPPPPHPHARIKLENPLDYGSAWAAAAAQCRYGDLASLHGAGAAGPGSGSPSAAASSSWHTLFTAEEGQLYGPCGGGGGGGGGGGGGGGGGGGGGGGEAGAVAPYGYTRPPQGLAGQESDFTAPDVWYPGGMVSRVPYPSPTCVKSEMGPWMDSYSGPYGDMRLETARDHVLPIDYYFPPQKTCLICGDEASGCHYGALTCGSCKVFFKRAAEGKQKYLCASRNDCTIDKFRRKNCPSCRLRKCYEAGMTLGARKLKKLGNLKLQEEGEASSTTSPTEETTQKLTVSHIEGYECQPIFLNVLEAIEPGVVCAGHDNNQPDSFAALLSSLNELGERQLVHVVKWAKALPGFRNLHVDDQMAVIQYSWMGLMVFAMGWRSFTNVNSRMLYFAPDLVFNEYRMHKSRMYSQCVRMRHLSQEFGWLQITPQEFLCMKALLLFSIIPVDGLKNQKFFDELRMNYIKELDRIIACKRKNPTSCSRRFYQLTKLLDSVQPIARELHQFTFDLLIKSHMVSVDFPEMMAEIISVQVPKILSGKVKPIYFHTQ
# Sequence of Estrogen receptor (Homo sapiens) (P03372 whole entry, looked up): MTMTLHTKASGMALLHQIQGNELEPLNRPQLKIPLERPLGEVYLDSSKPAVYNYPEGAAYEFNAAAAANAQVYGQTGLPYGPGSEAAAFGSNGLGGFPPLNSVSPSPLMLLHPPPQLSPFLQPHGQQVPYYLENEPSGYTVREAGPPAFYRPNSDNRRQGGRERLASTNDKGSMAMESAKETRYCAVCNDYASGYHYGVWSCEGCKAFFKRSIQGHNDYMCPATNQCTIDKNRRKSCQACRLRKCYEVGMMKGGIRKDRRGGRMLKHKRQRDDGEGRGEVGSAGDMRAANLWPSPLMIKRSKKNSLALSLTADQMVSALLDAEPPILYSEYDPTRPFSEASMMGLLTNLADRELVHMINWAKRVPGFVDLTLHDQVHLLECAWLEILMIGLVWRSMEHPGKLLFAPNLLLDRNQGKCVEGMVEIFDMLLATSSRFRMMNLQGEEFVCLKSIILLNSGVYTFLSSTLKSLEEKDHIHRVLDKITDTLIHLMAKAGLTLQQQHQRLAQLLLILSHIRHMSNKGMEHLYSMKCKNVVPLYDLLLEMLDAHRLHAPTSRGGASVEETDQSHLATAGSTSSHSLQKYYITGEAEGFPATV
Structure (SMILES),Potency [1],Potency [2],Potency [3],Potency [4],Potency [5],Potency [6],Potency [7],Potency [8],Potency [9],Potency [10],Potency [11],Potency [12],Potency [13],Potency [14],Potency [15],Potency [16],Potency [17],Potency [18],Potency [19],Potency [20]
CC1CCC(C(C)C)C(OC(=O)c2ccccc2N)C1 (stereo not drawn),38.4 µM (active),inactive,48.3 µM (active),inactive,34.2 µM (active),34.2 µM (active),inactive,inactive,inactive,inactive,inactive,inactive,inactive,–,–,–,–,–,–,–
CC(C)(C)c1ccc(CSc2cnn(C(C)(C)C)c(=O)c2Cl)cc1,inactive,inactive,inactive,–,0.0389 µM (active),7.76 µM (active),inactive,inactive,–,–,inactive,inactive,inactive,inactive,0.0686 µM (active),0.0154 µM (active),inactive,inactive,–,–
CC(C)(C)c1cc([N+](=O)[O-])cc(C(C)(C)C)c1O,inactive,inactive,inactive,–,–,–,inactive,inactive,–,–,inactive,–,inactive,inactive,13.7 µM (active),6.11 µM (active),inactive,inactive,–,–
CCOP(=O)(NC(C)C)Oc1ccc(SC)c(C)c1 (stereo not drawn),inactive,inactive,inactive,–,–,–,inactive,inactive,inactive,–,inactive,–,inactive,–,inactive,–,inactive,–,27.3 µM (active),–
Nc1ccccc1C(=O)Oc1ccc2ccccc2c1,inactive,inactive,inactive,inactive,–,–,inactive,inactive,inactive,–,8.63 µM (active),inactive,inactive,inactive,inactive,inactive,inactive,inactive,inactive,–
CCC(C)c1cc([N+](=O)[O-])cc([N+](=O)[O-])c1OC(=O)C=C(C)C (stereo not drawn),inactive,inactive,inactive,–,38.9 µM (active),49 µM (active),inactive,inactive,61.1 µM (active),–,inactive,–,inactive,inactive,61.1 µM (active),–,inactive,–,54.5 µM (active),–
CC(O)C#N (stereo not drawn),inactive,–,inactive,inactive,inactive,inactive,inactive,inactive,inactive,–,inactive,inactive,inactive,inactive,inactive,inactive,inactive,inactive,inactive,inactive
CC(=O)C(Cl)(Cl)Cl,inactive,inactive,–,–,–,–,–,inactive,20.9 µM (active),–,inactive,16.6 µM (active),inactive,inactive,14.8 µM (active),11.8 µM (active),inactive,20.9 µM (active),9.35 µM (active),inactive
